# Results filed as inconclusive are left out. Activity calls are given as the source filed them. Rule for the calls, unless noted: active = hit-call score of the fitted dose curve at least 0.9, where 1 is the maximum; inconclusive = response in the unintended direction; inactive = score below 0.9.
# What was measured:
# [1] = ATG_TCF_b_cat_CIS: Attagene CIS-FACTORIAL HepG2 Assay for human T-Cell-Factor with beta-catenin (TCF/b-cat) (AID 2282965; active = hit-call score of the fitted dose curve at least 0.9, where 1 is the maximum; inactive = score below 0.9); details: HepG2 TCF/beta-catenin cis-reporter transcription, actives raise or lower the signal
# In short: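 Endogenous transcription factor activity is captured through cis-promoter reporter constructs transiently introduced into human HepG2 liver cells. Induced reporter mRNA is measured after 24 h and fitted bidirectionally relative to DMSO.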
# [2] = ATG_TAL_CIS: Attagene CIS-FACTORIAL HepG2 Assay for human TAL Basal Promoter (AID 2282966; active = hit-call score of the fitted dose curve at least 0.9, where 1 is the maximum; inactive = score below 0.9;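 note: background control endpoint measuring basal TAL promoter reporter mRNA not a specific factor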); details: HepG2 Attagene cis-factorial TAL promoter reporter; actives raise or lower the signal
# In short: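 HepG2, transient MRTU transfection, 24 h compound exposure; RNA → oligo(dT) RT → PCR → 6-FAM primer extension → HpaI digest → CE fluorescence. Bidirectional curve fit vs DMSO. Background-control readout.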
# [3] = ATG_VDRE_CIS: Attagene CIS-FACTORIAL HepG2 Assay for human Vitamin D Receptor Element (VDRE) (AID 2282968; active = hit-call score of the fitted dose curve at least 0.9, where 1 is the maximum; inactive = score below 0.9); details: HepG2 VDRE cis-reporter transcription, actives raise or lower the signal
# In short: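 Measures endogenous factor activity through cis-element-driven reporter transcripts in transiently transfected HepG2. Cells are treated 24 h; reporter mRNA is quantified by RT-PCR and capillary electrophoresis; fitting is bidirectional.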
# [4] = biological target: X-box-binding protein 1 (Homo sapiens) (UniProt P17861); test: ATG_Xbp1_CIS: Attagene CIS-FACTORIAL HepG2 Assay for human X-box Binding Protein 1 (XBP1) (AID 2282972; active = hit-call score of the fitted dose curve at least 0.9, where 1 is the maximum; inactive = score below 0.9); details: HepG2 XBP1 cis-element reporter, Attagene multiplex; actives raise or lower the signal
# X-box-binding protein 1 (Homo sapiens), sequence (P17861 whole entry, looked up): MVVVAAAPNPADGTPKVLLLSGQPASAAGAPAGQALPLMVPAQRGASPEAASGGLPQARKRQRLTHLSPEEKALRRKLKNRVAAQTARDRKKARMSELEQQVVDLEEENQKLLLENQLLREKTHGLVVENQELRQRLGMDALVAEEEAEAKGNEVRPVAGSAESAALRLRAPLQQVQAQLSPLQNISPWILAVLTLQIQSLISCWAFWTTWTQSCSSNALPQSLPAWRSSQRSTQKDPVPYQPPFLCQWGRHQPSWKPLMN
# In short: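 Changes in reporter transcript abundance, read by RT-PCR and capillary electrophoresis, reflect endogenous transcription factor activity. Transfected HepG2 cells received compound for 24 hours; DMSO defined baseline for bidirectional analysis.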
# [5] = ATG_M_19_TRANS: Attagene TRANS-FACTORIAL HepG2 Assay for M19 Transcription Factor (Internal Marker) (AID 2282974); details: HepG2 Attagene TRANS-FACTORIAL M19 internal marker reporter
# In short: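 Background-control readout: after 24 h chemical exposure of transfected HepG2 carrying GAL4-driven reporter units, RNA was reverse-transcribed, amplified, fluorescently labeled and sized by capillary electrophoresis; gain-of-signal fit against DMSO.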
# [6] = ATG_GAL4_TRANS: Attagene TRANS-FACTORIAL HepG2 Assay for GAL4 (Internal Marker) (AID 2282976); details: HepG2 Attagene TRANS GAL4 internal marker reporter
# In short: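 RT-PCR/capillary electrophoresis readout of reporter mRNA. HepG2, transient MRTU transfection (GAL4-UAS reporters), 24 h compound exposure. Background-control endpoint, positive direction vs DMSO baseline.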
# [7] = biological target: Bile acid receptor (Homo sapiens) (UniProt Q96RI1); test: ATG_FXR_TRANS: Attagene TRANS-FACTORIAL HepG2 Assay for Farnesoid X Receptor (FXR) (AID 2282979); details: HepG2 Attagene TRANS FXR-GAL4 reporter transcription;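 note: hits raise reporter mRNA above DMSO so AC50 marks FXR activation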
# Bile acid receptor (Homo sapiens), sequence (Q96RI1 whole entry, looked up, the tested form may be a part): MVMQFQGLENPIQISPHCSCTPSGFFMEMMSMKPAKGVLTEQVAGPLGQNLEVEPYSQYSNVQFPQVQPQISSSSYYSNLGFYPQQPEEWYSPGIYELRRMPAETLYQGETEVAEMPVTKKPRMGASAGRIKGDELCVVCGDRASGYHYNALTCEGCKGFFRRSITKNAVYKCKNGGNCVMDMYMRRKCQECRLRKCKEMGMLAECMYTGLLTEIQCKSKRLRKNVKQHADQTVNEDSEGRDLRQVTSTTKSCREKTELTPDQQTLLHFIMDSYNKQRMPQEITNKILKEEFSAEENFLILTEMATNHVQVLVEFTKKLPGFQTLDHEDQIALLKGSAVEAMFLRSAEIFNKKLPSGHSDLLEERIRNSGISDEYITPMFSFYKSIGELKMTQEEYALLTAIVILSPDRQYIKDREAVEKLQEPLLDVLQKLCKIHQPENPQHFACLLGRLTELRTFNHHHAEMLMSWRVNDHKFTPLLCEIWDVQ
# In short: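 Read-out: fluorescent reporter transcripts quantified by capillary electrophoresis after RT-PCR of total RNA. Source cells were HepG2 transiently carrying chimeric NR-GAL4 plus GAL4-UAS reporter units, dosed 24 h. Activity fitted upward relative to DMSO baseline.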
# [8] = biological target: Oxysterols receptor LXR-beta (Homo sapiens) (UniProt P55055); test: ATG_LXRb_TRANS: Attagene TRANS-FACTORIAL HepG2 Assay for human Liver X Receptor beta (LXRb) (AID 2282981); details: HepG2 Attagene TRANS GAL4-LXRb reporter, mRNA
# Oxysterols receptor LXR-beta (Homo sapiens), sequence (P55055 whole entry, looked up, the tested form may be a part): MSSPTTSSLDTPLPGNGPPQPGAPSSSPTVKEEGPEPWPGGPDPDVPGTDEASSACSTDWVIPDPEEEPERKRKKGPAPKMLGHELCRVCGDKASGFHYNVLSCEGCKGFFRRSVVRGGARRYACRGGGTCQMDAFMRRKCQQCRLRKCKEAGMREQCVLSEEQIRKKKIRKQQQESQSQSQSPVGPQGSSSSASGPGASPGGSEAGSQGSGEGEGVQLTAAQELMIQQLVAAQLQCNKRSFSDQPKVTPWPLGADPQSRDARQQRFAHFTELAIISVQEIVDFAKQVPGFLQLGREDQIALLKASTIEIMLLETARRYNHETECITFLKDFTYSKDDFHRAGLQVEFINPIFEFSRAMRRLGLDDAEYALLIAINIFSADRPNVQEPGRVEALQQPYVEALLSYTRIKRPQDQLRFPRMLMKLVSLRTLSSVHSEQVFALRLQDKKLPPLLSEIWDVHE
# In short: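 After 24 h of chemical treatment, transfected HepG2 cells yield total RNA; reporter cDNA is PCR-amplified, FAM-labelled, HpaI-cut and run on capillary electrophoresis. Signal reflects chimeric LXRb-Gal4 activity on GAL4-UAS reporters.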
# [9] = ATG_M_32_TRANS: Attagene TRANS-FACTORIAL HepG2 Assay for M32 Transcription Factor (Internal Marker) (AID 2282984); details: HepG2 Attagene TRANS M32 internal marker reporter;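 note: transcript level of a background control reporter unit measured by RT-PCR and capillary electrophoresis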
# In short: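 Cell-based TRANS-format assay in HepG2: exogenous chimeric GAL4 reporter units transiently expressed, compounds applied 24 h. Reporter mRNA detected by RT-PCR plus capillary electrophoresis; this readout is an internal background marker.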
# [10] = biological target: Transcriptional activator Myb (Homo sapiens) (UniProt P10242); test: ATG_Myb_CIS: Attagene CIS-FACTORIAL HepG2 Assay for human Myeloblastosis (Myb) Proto-Oncogene Transcription Factor (AID 2282986; active = hit-call score of the fitted dose curve at least 0.9, where 1 is the maximum; inactive = score below 0.9); details: HepG2 Attagene CIS-FACTORIAL Myb reporter transcription; actives raise or lower the signal
# Transcriptional activator Myb (Homo sapiens), sequence (P10242 whole entry, looked up): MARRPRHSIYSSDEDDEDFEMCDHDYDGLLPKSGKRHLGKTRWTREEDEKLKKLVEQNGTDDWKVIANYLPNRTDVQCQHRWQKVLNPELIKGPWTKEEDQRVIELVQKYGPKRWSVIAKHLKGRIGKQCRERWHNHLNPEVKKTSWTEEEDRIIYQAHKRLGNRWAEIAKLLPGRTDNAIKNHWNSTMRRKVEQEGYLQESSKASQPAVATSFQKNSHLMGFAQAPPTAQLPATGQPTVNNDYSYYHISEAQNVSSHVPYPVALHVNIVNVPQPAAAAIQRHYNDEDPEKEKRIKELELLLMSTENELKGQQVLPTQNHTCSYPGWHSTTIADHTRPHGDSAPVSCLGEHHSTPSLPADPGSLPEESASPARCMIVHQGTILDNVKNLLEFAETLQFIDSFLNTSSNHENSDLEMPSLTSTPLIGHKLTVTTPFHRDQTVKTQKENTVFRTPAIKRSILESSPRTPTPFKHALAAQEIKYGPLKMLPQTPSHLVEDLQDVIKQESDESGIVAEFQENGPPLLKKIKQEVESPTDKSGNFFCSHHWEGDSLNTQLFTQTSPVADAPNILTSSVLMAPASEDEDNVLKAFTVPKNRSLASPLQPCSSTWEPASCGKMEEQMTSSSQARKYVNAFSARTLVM
# In short: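 Reporter mRNA is quantified by RT-PCR and capillary electrophoresis 24 h after dosing HepG2 cells transfected with cis-regulated reporter units, which track endogenous transcription factor activity. Gain and loss of signal are fitted versus DMSO baseline.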
# [11] = biological target: Glucocorticoid receptor (Homo sapiens) (UniProt P04150); test: ATG_GR_TRANS: Attagene TRANS-FACTORIAL HepG2 Assay for human Glucocorticoid Receptor (GR) (AID 2282978); details: HepG2 Attagene TRANS GR reporter, mRNA transcription;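 note: activators score as hits since higher reporter transcript over DMSO is fitted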
# Glucocorticoid receptor (Homo sapiens), sequence (P04150 whole entry, looked up, the tested form may be a part): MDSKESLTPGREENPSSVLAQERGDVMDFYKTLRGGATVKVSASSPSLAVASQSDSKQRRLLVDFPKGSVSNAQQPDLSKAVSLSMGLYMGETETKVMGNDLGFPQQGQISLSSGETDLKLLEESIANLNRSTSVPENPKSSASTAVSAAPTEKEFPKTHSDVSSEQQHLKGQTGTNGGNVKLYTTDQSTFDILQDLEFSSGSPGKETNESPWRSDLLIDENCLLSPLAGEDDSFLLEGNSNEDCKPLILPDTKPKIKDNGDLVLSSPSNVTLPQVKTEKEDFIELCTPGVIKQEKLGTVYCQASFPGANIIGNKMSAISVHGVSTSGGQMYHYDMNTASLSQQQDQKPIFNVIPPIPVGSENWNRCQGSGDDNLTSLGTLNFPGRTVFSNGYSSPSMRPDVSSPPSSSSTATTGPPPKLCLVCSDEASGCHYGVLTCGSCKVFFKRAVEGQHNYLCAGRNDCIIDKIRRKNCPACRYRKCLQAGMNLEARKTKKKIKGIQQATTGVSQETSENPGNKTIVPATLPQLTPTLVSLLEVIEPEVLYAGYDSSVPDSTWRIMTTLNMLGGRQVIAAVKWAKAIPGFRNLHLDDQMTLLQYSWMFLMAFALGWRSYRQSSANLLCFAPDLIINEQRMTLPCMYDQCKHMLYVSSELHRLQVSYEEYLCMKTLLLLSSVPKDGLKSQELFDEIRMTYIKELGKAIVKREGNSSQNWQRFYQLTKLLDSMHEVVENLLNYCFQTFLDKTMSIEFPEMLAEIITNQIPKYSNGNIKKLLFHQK
# In short: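 Readout is reporter transcript from a chimeric GR-Gal4 acting on GAL4-UAS in transfected human HepG2 liver cells after 24 h exposure, quantified by RT-PCR and capillary electrophoresis. Activation fitted upward against DMSO.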
# [12] = biological target: Estrogen receptor (Homo sapiens) (UniProt P03372); test: ATG_ERa_TRANS: Attagene TRANS-FACTORIAL HepG2 Assay for human Estrogen Receptor alpha (ERa) (AID 2282970); details: HepG2 Attagene TRANS ERa GAL4 reporter, mRNA
# Estrogen receptor (Homo sapiens), sequence (P03372 whole entry, looked up, the tested form may be a part): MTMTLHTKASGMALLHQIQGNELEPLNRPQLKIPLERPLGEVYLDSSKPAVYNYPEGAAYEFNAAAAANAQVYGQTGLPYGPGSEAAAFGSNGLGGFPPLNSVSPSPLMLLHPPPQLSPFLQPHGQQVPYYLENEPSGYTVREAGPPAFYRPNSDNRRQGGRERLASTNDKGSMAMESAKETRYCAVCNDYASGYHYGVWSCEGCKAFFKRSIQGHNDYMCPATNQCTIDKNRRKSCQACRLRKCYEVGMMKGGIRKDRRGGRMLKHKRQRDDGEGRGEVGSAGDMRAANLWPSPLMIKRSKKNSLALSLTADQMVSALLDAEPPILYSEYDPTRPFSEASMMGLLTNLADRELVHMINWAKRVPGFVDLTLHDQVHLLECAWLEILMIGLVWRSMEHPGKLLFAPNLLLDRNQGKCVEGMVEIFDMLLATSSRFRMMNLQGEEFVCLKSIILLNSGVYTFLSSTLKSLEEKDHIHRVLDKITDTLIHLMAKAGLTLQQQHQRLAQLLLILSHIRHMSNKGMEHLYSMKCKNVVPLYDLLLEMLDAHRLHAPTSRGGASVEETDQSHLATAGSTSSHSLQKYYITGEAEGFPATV
# In short: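 Reporter mRNA induction after 24 hours, detected by fluorescent RT-PCR and capillary electrophoresis, gives the read-out. Cells are HepG2 transiently transfected with GAL4-UAS reporter transcription units responding to chimeric NR-Gal4. Activity is taken as gain of signal over DMSO baseline.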
# [13] = biological target: Oxysterols receptor LXR-alpha (Homo sapiens) (UniProt Q13133); test: ATG_LXRa_TRANS: Attagene TRANS-FACTORIAL HepG2 Assay for human Liver X Receptor alpha (LXRa) (AID 2282980); details: HepG2 Attagene TRANS reporter, LXRa transactivation
# In short: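 Read-out: reporter transcript levels by RT-PCR plus capillary electrophoresis, fluorescence intensity. Transiently transfected HepG2, exogenous NR-GAL4 chimera, GAL4-UAS reporters; 24 h compound exposure. Activity = increase over DMSO negative control.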
# [14] = biological target: Hepatocyte nuclear factor 4-alpha (Homo sapiens) (UniProt P41235); test: ATG_HNF4a_TRANS: Attagene TRANS-FACTORIAL HepG2 Assay for human Hepatocyte Nuclear Factor 4 alpha (HNF4a) (AID 2282982); details: HepG2 HNF4a transactivation reporter, mRNA readout
# Hepatocyte nuclear factor 4-alpha (Homo sapiens), sequence (P41235 whole entry, looked up): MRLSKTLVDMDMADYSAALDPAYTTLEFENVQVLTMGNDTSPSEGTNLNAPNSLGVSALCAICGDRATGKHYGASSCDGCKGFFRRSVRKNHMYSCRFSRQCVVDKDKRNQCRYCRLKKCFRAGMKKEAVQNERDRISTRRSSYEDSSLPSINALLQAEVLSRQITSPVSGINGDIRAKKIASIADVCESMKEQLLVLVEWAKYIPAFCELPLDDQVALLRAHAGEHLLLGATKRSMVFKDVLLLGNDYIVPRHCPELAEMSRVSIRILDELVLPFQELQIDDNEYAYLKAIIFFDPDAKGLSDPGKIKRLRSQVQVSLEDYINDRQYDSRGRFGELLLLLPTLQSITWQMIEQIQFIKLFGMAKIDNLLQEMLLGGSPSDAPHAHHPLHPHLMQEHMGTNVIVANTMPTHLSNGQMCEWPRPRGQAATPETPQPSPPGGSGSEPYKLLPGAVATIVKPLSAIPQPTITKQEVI
# In short: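 Multiplexed reporter assay: transfected HepG2, 24 h exposure, total RNA → oligo(dT) RT → PCR → 6-FAM extension → HpaI digest → CE fluorescence. DMSO = negative control.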
# [15] = biological target: Nuclear receptor subfamily 4 group A member 2 (Homo sapiens) (UniProt P43354); test: ATG_NURR1_TRANS: Attagene TRANS-FACTORIAL HepG2 Assay for human Nuclear Receptor Related Protein 1 (NURR1) (AID 2282985); details: HepG2 Attagene TRANS reporter, mRNA readout
# Nuclear receptor subfamily 4 group A member 2 (Homo sapiens), sequence (P43354 whole entry, looked up, the tested form may be a part): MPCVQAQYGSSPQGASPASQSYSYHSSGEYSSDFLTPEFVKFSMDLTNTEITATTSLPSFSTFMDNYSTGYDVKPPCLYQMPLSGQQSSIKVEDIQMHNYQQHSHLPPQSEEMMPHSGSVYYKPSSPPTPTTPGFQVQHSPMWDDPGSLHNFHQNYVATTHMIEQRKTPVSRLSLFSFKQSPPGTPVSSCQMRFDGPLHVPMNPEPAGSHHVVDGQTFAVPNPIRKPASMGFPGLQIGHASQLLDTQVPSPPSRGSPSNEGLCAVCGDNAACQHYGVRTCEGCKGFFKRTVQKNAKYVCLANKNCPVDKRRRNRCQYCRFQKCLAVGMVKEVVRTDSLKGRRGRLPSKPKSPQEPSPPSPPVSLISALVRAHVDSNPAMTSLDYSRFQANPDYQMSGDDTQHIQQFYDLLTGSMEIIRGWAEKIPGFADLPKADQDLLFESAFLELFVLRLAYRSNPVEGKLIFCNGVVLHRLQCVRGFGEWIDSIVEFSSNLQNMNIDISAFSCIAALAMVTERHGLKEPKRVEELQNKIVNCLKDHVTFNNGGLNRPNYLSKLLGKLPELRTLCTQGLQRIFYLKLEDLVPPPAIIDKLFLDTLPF
# In short: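 Measures transcriptional activation by an exogenous NR-Gal4 chimera in transfected HepG2 liver cells. After 24 h, reporter RNA is reverse-transcribed, amplified and resolved by capillary electrophoresis; DMSO defines baseline.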
# [16] = biological target: Steroid hormone receptor ERR1 (Homo sapiens) (UniProt P11474); test: ATG_ERRa_TRANS: Attagene TRANS-FACTORIAL HepG2 Assay for human Estrogen-Related Receptor alpha (ERRa) (AID 2282971); details: HepG2 Attagene TRANS reporter, ERRa transactivation
# In short: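 Transfected HepG2, 24 h dosing, ERRa-Gal4 chimera driving GAL4-UAS reporter. Readout: reporter mRNA via RT-PCR plus capillary electrophoresis (fluorescence). Positive direction vs DMSO control.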
# [17] = biological target: Estrogen-related receptor gamma (Homo sapiens) (UniProt P62508); test: ATG_ERRg_TRANS: Attagene TRANS-FACTORIAL HepG2 Assay for human Estrogen-Related Receptor gamma (ERRg) (AID 2282977); details: HepG2 Attagene TRANS reporter, ERRg transactivation;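 note: hits increase reporter signal over DMSO so potencies reflect activators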
# In short: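 Exogenous NR-Gal4 chimera activity was assessed in HepG2 cells bearing transfected GAL4-UAS reporters. After 24 h dosing, total RNA underwent RT-PCR, fluorescent primer extension and HpaI digestion before capillary electrophoresis, with gain of signal scored against DMSO.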
# [18] = ATG_TGFb_CIS: Attagene CIS-FACTORIAL HepG2 Assay for human Transforming Growth Factor (TGF) (AID 2282967; active = hit-call score of the fitted dose curve at least 0.9, where 1 is the maximum; inactive = score below 0.9); details: HepG2 Attagene CIS TGFb reporter, mRNA transcription; actives raise or lower the signal
# In short: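 After a 24-hour incubation with compound, transfected HepG2 cells were lysed for RNA; reporter cDNA was amplified, fluorescently end-labeled and separated by CE. DMSO served as baseline for bidirectional fits.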
# [19] = biological target: Nuclear receptor subfamily 1 group I member 3 (Homo sapiens) (UniProt Q14994); test: ATG_CAR_TRANS: Attagene TRANS-FACTORIAL HepG2 Assay for human Constitutive Androstane Receptor (CAR) (AID 2282969); details: HepG2 Attagene TRANS-FACTORIAL CAR reporter;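 note: activators raise reporter mRNA above DMSO so AC50 marks induction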
# Nuclear receptor subfamily 1 group I member 3 (Homo sapiens), sequence (Q14994 whole entry, looked up, the tested form may be a part): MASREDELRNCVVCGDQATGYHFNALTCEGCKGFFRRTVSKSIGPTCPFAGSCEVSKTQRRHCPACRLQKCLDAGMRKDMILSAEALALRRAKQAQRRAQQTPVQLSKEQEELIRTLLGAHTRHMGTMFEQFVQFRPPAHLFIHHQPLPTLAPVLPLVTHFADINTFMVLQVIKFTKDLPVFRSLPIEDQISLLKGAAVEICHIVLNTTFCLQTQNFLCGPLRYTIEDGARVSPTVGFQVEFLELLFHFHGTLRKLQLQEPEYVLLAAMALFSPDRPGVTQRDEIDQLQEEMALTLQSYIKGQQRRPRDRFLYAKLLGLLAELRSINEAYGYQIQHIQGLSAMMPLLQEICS
# In short: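 Signal is reporter mRNA induction relative to DMSO, measured 24 h after dosing by RT-PCR with fluorescent primer extension and capillary electrophoresis. Human HepG2 liver cells carried transiently transfected chimeric NR-Gal4/GAL4-UAS reporter constructs.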
# [20] = ATG_M_06_TRANS: Attagene TRANS-FACTORIAL HepG2 Assay for M06 Transcription Factor (Internal Marker) (AID 2282983); details: HepG2 Attagene TRANS M06 internal marker reporter
# In short: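 Read-out: fluorescent reporter cDNA fragments resolved by capillary electrophoresis after RT-PCR and HpaI cut. Source cells were HepG2 carrying transfected multi-reporter GAL4 constructs, dosed 24 h. Increase over DMSO control analysed.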
smiles,measurement,setting,value
CCCC/C=C/C=C\C=O,AC50,[1],100 µM (active)
same,outcome,[2],inactive
same,AC50,[3],6.51 µM (active)
same,AC50,[4],178 µM (active)
same,outcome,[5],inactive
same,outcome,[6],inactive
same,outcome,[7],inactive
same,outcome,[8],inactive
same,outcome,[9],inactive
same,outcome,[10],inactive
CC(=O)c1ccc(S(=O)(=O)NC(=O)NC2CCCCC2)cc1,outcome,[1],inactive
same,outcome,[2],inactive
same,outcome,[3],inactive
same,outcome,[4],inactive
same,outcome,[5],inactive
same,outcome,[11],inactive
same,outcome,[10],inactive
O=S(=O)(O)c1ccc(N=Nc2c(O)ccc3ccccc23)cc1,outcome,[1],inactive
same,outcome,[2],inactive
same,outcome,[3],inactive
same,outcome,[12],inactive
same,outcome,[4],inactive
same,outcome,[5],inactive
same,outcome,[13],inactive
same,outcome,[8],inactive
same,outcome,[14],inactive
same,outcome,[15],inactive
same,outcome,[10],inactive
CCCCCCCC(=O)OCC,outcome,[1],inactive
same,outcome,[2],inactive
same,outcome,[3],inactive
same,outcome,[12],inactive
same,outcome,[16],inactive
same,outcome,[4],inactive
same,outcome,[5],inactive
same,outcome,[6],inactive
same,outcome,[17],inactive
same,outcome,[7],inactive
same,outcome,[8],inactive
same,outcome,[15],inactive
same,outcome,[10],inactive
CCN1CN(CC)CN(CC)C1,AC50,[1],132 µM (active)
same,outcome,[2],inactive
same,outcome,[18],inactive
same,AC50,[4],162 µM (active)
same,outcome,[5],inactive
same,outcome,[7],inactive
same,outcome,[13],inactive
same,outcome,[8],inactive
same,outcome,[9],inactive
same,outcome,[15],inactive
same,outcome,[10],inactive
CCCCC1C(=O)N(c2ccccc2)N(c2ccccc2)C1=O,outcome,[1],inactive
same,outcome,[2],inactive
same,outcome,[3],inactive
same,outcome,[19],inactive
same,outcome,[4],inactive
same,outcome,[5],inactive
same,outcome,[6],inactive
same,outcome,[17],inactive
same,outcome,[11],inactive
same,outcome,[7],inactive
same,outcome,[14],inactive
same,outcome,[9],inactive
same,outcome,[15],inactive
same,outcome,[10],inactive
CCCCCCCCCCCCCCCCCCOS(=O)(=O)O,AC50,[1],17.3 µM (active)
same,outcome,[2],inactive
same,AC50,[3],51.7 µM (active)
same,outcome,[12],inactive
same,outcome,[16],inactive
same,AC50,[4],33.4 µM (active)
same,outcome,[5],inactive
same,outcome,[13],inactive
same,outcome,[8],inactive
same,outcome,[14],inactive
same,AC50,[15],179 µM (active)
same,outcome,[10],inactive
CCC1(C)C(=O)N(Cl)C(=O)N1Cl (centres undefined),AC50,[1],52.2 µM (active)
same,outcome,[2],inactive
same,AC50,[3],32.4 µM (active)
same,outcome,[19],inactive
same,AC50,[4],47.1 µM (active)
same,outcome,[5],inactive
same,outcome,[6],inactive
same,outcome,[17],inactive
same,outcome,[11],inactive
same,outcome,[14],inactive
same,outcome,[9],inactive
same,outcome,[15],inactive
same,outcome,[10],inactive
CC(C)CO,outcome,[1],inactive
same,outcome,[2],inactive
same,outcome,[3],inactive
same,outcome,[4],inactive
same,outcome,[6],inactive
same,outcome,[11],inactive
same,outcome,[8],inactive
same,outcome,[14],inactive
same,outcome,[20],inactive
same,outcome,[10],inactive
Cc1ccc2c(c1)CCCN2,outcome,[1],inactive
same,outcome,[2],inactive
same,outcome,[18],inactive
same,outcome,[4],inactive
same,outcome,[13],inactive
same,outcome,[14],inactive
same,outcome,[20],inactive
same,outcome,[10],inactive
CC1=CC=C(C(C)C)CC1,outcome,[1],inactive
same,outcome,[2],inactive
same,outcome,[19],inactive
same,outcome,[12],inactive
same,outcome,[4],inactive
same,outcome,[5],inactive
same,outcome,[13],inactive
same,outcome,[14],inactive
same,outcome,[20],inactive
same,outcome,[10],inactive

# From PubChem BioAssay (EPA / NIEHS)
